# ALR H2O2 inh – inhibitors of human sulfhydryl oxidase ALR | P55789 | purified ALR, DTT oxidation, H2O2 HRP-luminol luminescence | inhibition, % (no concentration beside the values) | actives 3.8% (n = 290,000);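 active = mean replicate inhibition above about 79%, with every replicate also reaching it, limit read from the data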
# Target sequence (P55789 whole entry, looked up): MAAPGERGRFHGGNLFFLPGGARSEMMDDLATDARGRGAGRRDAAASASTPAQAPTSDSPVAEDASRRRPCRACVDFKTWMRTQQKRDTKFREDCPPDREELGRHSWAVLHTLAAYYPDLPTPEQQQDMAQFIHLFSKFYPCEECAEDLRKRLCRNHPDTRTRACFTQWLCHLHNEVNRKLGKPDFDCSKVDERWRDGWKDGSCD
# ABHD5-PLIN5 inh – blocks binding of human ABHD5 to perilipin-5; Split G. princeps luciferase complementation, luminescence, 4 h; inhibition, % at 4 µM; Q00G26+Q8WTS1; actives 0.78% (n = 360,000);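 active = inhibition above the mean inhibition across every tested compound plus 3 SD, cut at about 22% in these data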
# Rtt109 Vps75 – C. albicans Rtt109 histone acetyltransferase inhibition | purified Rtt109/Vps75, ThioGlo CoA-SH fluorescence, 4 h | inhibition, % at 34.9 µM | actives 0.16% (n = 330,000) | AID 540336;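 active = inhibition of at least 50% in every replicate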
# PRMT1 inh – inhibitors of human PRMT1; inhibition, % at 2.79 µM; actives 1.3% (n = 370,000); recombinant PRMT1, activity-based probe fluorescence polarization; Q99873;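 active = inhibition above about 21% made by adding two undisclosed values, limit read from the data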
# Target sequence (Q99873 whole entry, looked up): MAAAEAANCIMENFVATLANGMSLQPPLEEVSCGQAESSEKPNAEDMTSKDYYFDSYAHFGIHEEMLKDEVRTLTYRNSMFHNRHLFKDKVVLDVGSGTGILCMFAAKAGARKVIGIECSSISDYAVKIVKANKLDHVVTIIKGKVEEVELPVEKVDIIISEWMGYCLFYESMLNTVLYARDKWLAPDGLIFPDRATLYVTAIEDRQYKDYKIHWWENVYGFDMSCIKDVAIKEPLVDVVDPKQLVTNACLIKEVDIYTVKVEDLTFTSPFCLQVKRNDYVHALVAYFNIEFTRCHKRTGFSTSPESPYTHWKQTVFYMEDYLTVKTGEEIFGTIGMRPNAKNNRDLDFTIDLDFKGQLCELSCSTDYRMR
# LANA-H2A inh – blocks KSHV LANA binding to histone H2A/H2B. actives 0.6% (n = 320,000). inhibition, % (concentration not given with the values). Q9QR71. cell-free LANA-H2A/H2B peptide, fluorescence polarization; in the data active = inhibition mostly above about 10%, no sharp cut-off; inactive = mostly below about 6.7%
# rCAG RNA binder – r(CAG) repeat RNA binding; TO-PRO-1 dye displacement fluorescence; inhibition, % at 3 µM; actives 1.3% (n = 370,000);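 active = inhibition above the plate cutoff, the mean of all test compounds on that plate plus 3 SD, cut at about 35% in these data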;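 also: higher means more dye released from RNA so lower well fluorescence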
# ABHD5 PLIN5 conf – confirmation of human ABHD5-PLIN5 interaction inhibitors; shares compounds with ABHD5-PLIN5 inh; biochemical ABHD5-PLIN5 interaction, luminescence; inhibition, % at 4 µM; actives 67% (n = 2,200); in the data active = inhibition above about 23%
# HNF4 split-luc – active in HNF4 split-luciferase counter-screen for ABHD5-PLIN5 inhibitors; shares compounds with ABHD5-PLIN5 inh; HNF4 dimerization, luminescence, biochemical; inhibition, % at 4 µM; actives 77% (n = 2,200); AID 651674;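 active = mean inhibition across replicate wells exceeding the computed hit threshold, cut at about 13% in these data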;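 also: light from luciferase halves that rejoin when HNF4 fusion proteins dimerize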
# Hits are given with their value; – = inactive; ? = inconclusive; · = no result shown. In the library only some 5.9% were active in any assay of this set; here they are far more common.
SMILES,ALR H2O2 inh,ABHD5-PLIN5 inh,Rtt109 Vps75,PRMT1 inh,LANA-H2A inh,rCAG RNA binder,ABHD5 PLIN5 conf,HNF4 split-luc
Cc1cc(NCCCN2CCOCC2)n2nc(C)c(-c3ccccc3)c2n1,·,–,–,–,–,–,·,·
COc1cc(CC(=O)Nc2ccccc2N2CCCCC2)cc(OC)c1OC,–,–,–,–,–,–,·,·
C=CCNc1nc(-c2sc(NC(=O)C(C)(C)C)nc2C)c(-n2cc(-c3ccccc3)nn2)s1,·,–,·,–,·,–,·,·
CC(C)C[C@H](N)c1nnc(S(=O)(=O)Cc2cccc(F)c2)o1,–,38,–,–,–,–,42,76
COc1ccccc1-c1csc(C(O)c2ccc(F)c(F)c2)n1 (stereo not drawn),·,–,·,–,·,–,·,·
Fc1ccc(N2CCN(C3CCC(c4ccccc4)CC3)CC2)cc1 (stereo not drawn),–,–,–,–,–,–,·,·
COc1ccc(NC(=O)N(C)C[C@H]2OCCCC[C@H](C)Oc3ccc(NC(=O)Nc4cccc5ccccc45)cc3C(=O)N([C@@H](C)CO)C[C@H]2C)cc1,·,·,·,–,·,–,·,·
O=C1C(Cl)=C(N2CCOCC2)C(=O)N1c1ccccc1Cl,–,30,162,·,–,·,59,85
COCCSc1ncccc1-c1nc2ccccc2[nH]1,·,·,·,–,·,–,·,·
COc1ccc(CN=C2Nc3ccccc3CS2)cc1,–,37,–,–,–,–,–,–
O=C(/C=C\c1cccs1)c1c(O)ccc2ccc(=O)oc12,–,24.6,–,–,–,–,33.7,37.4
COc1ccc(OC(=O)c2cnc3n(c2=O)CCS3)cc1,·,40.8,–,–,–,–,–,–
O=C(NCc1cccnc1)/C(=C/c1ccc(-c2cccc(Cl)c2)o1)S(=O)(=O)c1ccccc1,–,47.7,–,–,–,–,40.0,38.8
CCCCCCCCN1C(=O)[C@H](CC(=O)NCc2ccc(C)o2)C[C@@]2(C(=O)OC)CCCCC=C12,·,36,·,–,·,–,23,–
Nc1ccccc1C(=O)N=Nc1[nH]c(N)c2ccccc12,–,–,–,–,–,–,·,·
COc1ccc([C@H]2CC(=O)C=C(/C=C/Cc3ccccc3)C2)cc1,–,26,–,–,–,–,38,32
O=C(NCCCN1CCOCC1)c1ccc(CSc2ccc(Cl)cc2)cc1,–,26.7,–,–,–,–,–,–
COc1ccc(/C(N)=N/OC(=O)c2ccco2)cc1OC,–,–,–,–,–,–,·,·
O=C(/C=C/c1ccccn1)c1cc(Cl)cc(Cl)c1O,–,23,–,–,–,–,45,31
O=C(O)CCS(=O)(=O)c1nc(-c2cccs2)cc(C(F)(F)F)n1,97,28,–,–,–,–,59,66
CCOC(=O)/C(=C\c1ccccc1)C(=O)c1cc(C(C)=O)c(Nc2ccccc2)s1,–,–,–,–,–,–,·,·
CCOc1ccc(-c2nc(CCl)cs2)cc1,·,–,–,–,–,–,·,·
COc1cccc(/C=C2\CC3(OC(=O)C(C)(C)C)CCCN2C3)c1 (stereo not drawn),·,·,·,–,·,–,·,·
Cc1ccc(S(=O)(=O)c2ncccc2[N+](=O)[O-])cc1,–,42.5,–,–,–,–,55.4,70.2
Cc1cc(C(=O)NNC(=O)/C=C/c2ccco2)c(C)o1,·,42,–,23,·,–,66,49
SMILES,ALR H2O2 inh,ABHD5-PLIN5 inh,Rtt109 Vps75,PRMT1 inh,LANA-H2A inh,rCAG RNA binder,ABHD5 PLIN5 conf,HNF4 split-luc
CC1=C(CO)C(=O)OC([C@@H](C)C2CC[C@H]3C4C[C@H]5O[C@]56[C@@H](O)C=CC(=O)[C@]6(C)C4CC[C@]23C)C1 (stereo partly drawn),–,64.6,–,–,–,–,76.7,76.6
CCCCCCCCCCCCCCCC[n+]1ccc(C(N)=O)cc1,–,–,–,–,–,–,·,·
CC(OC(=O)/C=C/c1ccc2ccccc2n1)C(=O)Nc1ccc(S(N)(=O)=O)cc1 (stereo not drawn),–,25,–,–,–,–,28,21
C#CCOCCOCCOCCNc1nc(N2CCN(C(=O)CCCCCCCCCCNC(=O)[C@H](CCCCN)n3cc(C)nn3)CC2)nc(N2CCN(C(=O)CCCCCCCCCCNC(=O)[C@@H]([C@H](C)O)n3cc(C)nn3)CC2)n1,–,44,?,·,–,·,–,–
Cc1cc(-c2c(C)[nH]n(-c3ccccc3)c2=O)n(-c2ccccc2)n1,–,–,–,–,–,–,·,·
Cc1ccsc1/C=N/NC(=O)CNC(=O)c1cccc([N+](=O)[O-])c1C,–,25,–,–,–,–,–,–
CCCCC[C@@H](/C=C/C1C(=O)C=C[C@H]1C/C=C\CCCC(=O)OC)OC(C)=O (stereo partly drawn),·,28,–,–,·,–,42,63
Cc1ccc(CSc2ccc(S(=O)(=O)N3CCCC3)cn2)cc1,–,–,–,–,–,–,·,·
O=C(NC1CC1)c1ccc(CSCc2ccc(Cl)cc2)o1,·,–,·,–,·,–,·,·
C/C(=N\NC(=O)c1cc(-c2ccccc2)nc2ccccc12)c1ccc(Cl)cc1,·,·,·,–,·,–,·,·
CC(Sc1nnc(C2CC2)n1C1CC1)C(=O)NCc1cccs1 (stereo not drawn),·,–,–,–,·,–,·,·
CCCC(=O)Nc1nnc(S(=O)(=O)N(C)Cc2ccco2)s1,–,41,–,·,–,·,30,56
COC(=O)[C@]12C[C@H](CC(=O)N3CCN(C(=O)c4ccco4)CC3)C(=O)N(Cc3cccc4ccccc34)C1=C[C@H](C(C)(C)C)O[C@@H]2C,·,·,·,–,·,–,·,·
O=C(/C=C/c1cccc(Cl)c1)c1ccc([N+](=O)[O-])o1,–,96,–,–,–,–,103,110
CCOC(=O)/C(=C\c1cccc(O)c1)c1nc2sc(C)c(C)c2c(=O)[nH]1,98,53,–,–,–,–,85,80
CC1CCCC(C)N1C(=O)c1ccccc1 (stereo not drawn),·,·,·,–,·,–,·,·
C=CS(=O)(=O)c1ccc(Oc2ccc(S(=O)(=O)C=C)cc2)cc1,–,86,–,–,–,–,100,102
N/C(Cc1ccc(Cl)cc1Cl)=N\OC(=O)c1ccccc1F,·,–,–,–,–,–,·,·
CN(C)CCCNC(=O)C[C@H]1C[C@H](C(=O)N2CCOCC2)[C@@]2(CCC3CCCC3)c3[nH]c4cc(-c5ccco5)ccc4c3CCN2C1=O,·,25,–,–,·,–,–,–
CCOC(=O)/C(C#N)=C/Nc1ccccc1OC,–,–,–,–,–,–,·,·
CC(C)(C)OC(=O)NCc1ccccc1/C=C/S(=O)(=O)NC1CCCC1,·,·,·,–,·,–,·,·
